# Whole data set: some 33,000 sequences, median “E-score (-0.5 to 0.5)” near -0.021, cut for the highest 2% near 0.32. The list comes from a sample in which the highest values are over-represented; it also holds similar and randomly drawn sequences.
# Biological target: T1, Zap1 (UniProt P47043)
# T1 sequence: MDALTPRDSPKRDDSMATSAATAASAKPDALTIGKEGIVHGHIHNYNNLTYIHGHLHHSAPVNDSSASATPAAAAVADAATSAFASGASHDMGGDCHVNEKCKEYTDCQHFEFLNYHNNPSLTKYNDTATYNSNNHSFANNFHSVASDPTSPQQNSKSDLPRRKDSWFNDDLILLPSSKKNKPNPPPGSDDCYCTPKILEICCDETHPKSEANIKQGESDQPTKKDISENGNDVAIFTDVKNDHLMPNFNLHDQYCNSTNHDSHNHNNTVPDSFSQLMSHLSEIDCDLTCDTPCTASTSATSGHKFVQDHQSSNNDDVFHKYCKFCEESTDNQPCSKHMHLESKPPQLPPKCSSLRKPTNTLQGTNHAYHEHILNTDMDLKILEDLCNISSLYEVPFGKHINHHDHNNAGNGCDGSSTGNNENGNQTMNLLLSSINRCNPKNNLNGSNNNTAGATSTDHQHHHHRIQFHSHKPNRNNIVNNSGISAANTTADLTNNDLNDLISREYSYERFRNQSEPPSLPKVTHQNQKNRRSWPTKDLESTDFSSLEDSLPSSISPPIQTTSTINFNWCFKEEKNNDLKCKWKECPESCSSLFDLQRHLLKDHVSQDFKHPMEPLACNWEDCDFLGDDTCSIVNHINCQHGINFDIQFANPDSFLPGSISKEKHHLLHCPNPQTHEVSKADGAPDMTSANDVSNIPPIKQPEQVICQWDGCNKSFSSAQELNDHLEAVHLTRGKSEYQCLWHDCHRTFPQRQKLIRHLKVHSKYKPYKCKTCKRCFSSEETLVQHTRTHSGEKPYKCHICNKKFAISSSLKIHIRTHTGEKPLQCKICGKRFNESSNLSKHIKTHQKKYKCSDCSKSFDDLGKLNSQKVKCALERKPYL
# Experiment: PBM E-score (8-mer binding enrichment) (E-score (-0.5 to 0.5)); higher = stronger / more preferred TF binding
# Settings: protein concentration: 200 nM; construct: GST-full length
# Outline: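 Yeast transcription factors, full-length or as DNA-binding domains, were expressed with a GST tag using PURExpress in vitro transcription/translation. At about 100-200 nM they were applied to universal all-10-mer Agilent arrays, double-stranded by primer extension on fresh or once-stripped slides. Fluorescent anti-GST detected bound protein, and masliner normalised the scans. E-scores for ungapped eight-base words, pooled with reverse complements, came from the Universal PBM Analysis Suite.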
row,Sequence,PBM E-score
1,CAGGTTTA,-0.0228
2,ATTGGGAG,-0.0694
3,TACAGCCA,-0.0777
4,GATATATA,0.2
5,CAACGCGC,0.0876
6,AGAGTTAA,-0.086
7,ACCCTGCC,0.186
8,GGTGGTGA,0.23
9,GCAGGCAA,-0.144
10,ATTGCCTG,-0.0833
11,TTAACCAA,0.317
12,AAAAACTA,0.175
13,ATCTGAGG,0.094
14,GGTCATAC,0.313
15,AAGGTTGG,0.281
16,AACTACCC,0.391
17,CCGGGTGA,0.218
18,CCCCTACC,0.0857
19,CAAAAACC,0.302
20,CCCCACCC,0.357
21,GAAATCGA,-0.0672
22,CCAGGGTA,0.323
23,AACCCTAC,0.357
24,AAACCCTG,0.337
25,CAACCCGG,0.213
26,CGCTAGCC,-0.373

row,Sequence,PBM E-score
1,CCCCTGCG,-0.17
2,CTAACCCC,0.178
3,CCCCTACG,-0.117
4,GTAAAAGA,0.0206
5,GTAATGCA,-0.157
6,CAACTGGC,-0.0185
7,GCCAGAAC,-0.226
8,GAGCACGA,-0.0755
9,GACCGCGA,0.259
10,GTAACCAA,0.417
11,GTGATTTA,0.193
12,TGGTACAA,0.146
13,TAGTTACA,0.158
14,AGCGGTTA,0.405
15,GGGGTCAC,0.428
16,CTGGCCCA,-0.095
17,GCTTCAGA,-0.167
18,GAGAGCAA,-0.227
19,AGAAGCCA,-0.0472
20,GCAGGTAA,0.173
21,CACAACCG,0.289
22,TGGTACCA,0.357
23,GCTATGAA,-0.0097
24,TAGCCAGA,-0.00683
25,GACCTCTC,0.203
26,CGTGGCCA,0.0519

row,Sequence,PBM E-score
1,AACCTTCA,0.368
2,CGTAACGA,-0.081
3,CATATATA,0.13
4,AGTAAGAT,-0.0474
5,CAGCCCAC,-0.113
6,GCGTTATA,0.218
7,GATAACTA,0.231
8,ACGTCATA,-0.0571
9,ACAAAGGC,0.0392
10,CGTCACAA,-0.0229
11,TTCTTAAA,-0.028
12,AACAGGGT,0.348
13,CCTCTGAC,0.139
14,CTTGACCA,0.147
15,CATGGTTC,0.132
16,ATTGTGAC,0.159
17,ACCCCGAT,0.197
18,AAGTTGCG,0.0515
19,CACCCTGG,0.169
20,CCAGGTTA,0.382
21,GAAACCCA,0.246
22,AACCCGAA,0.327
23,GATAACGC,-0.11
24,GACCTCGA,0.277
25,ATCCTCTA,-0.118
26,GGAACCAC,0.0961

row,Sequence,PBM E-score
1,GATACCCC,0.37
2,AACCCTGA,0.461
3,CCACAAAG,0.34
4,GGGTTAAC,0.403
5,GCAGGGGA,-0.177
6,GGGTACAA,0.345
7,AGACTTAG,-0.306
8,TAGTACCA,0.163
9,ACCCCTAC,0.293
10,ACATACGA,0.0717
11,ACCTTAAT,0.302
12,CTAGGTTC,0.0156
13,AACCTCCT,0.158
14,CAAGGGTG,0.262
15,GACCCTTA,0.376
16,GGATACAA,0.0969
17,ACGACCCG,0.0256
18,GTGGTTAA,0.406
19,GTGCACGA,0.0644
20,GGGTTTAA,0.242
21,CAGGGGTA,0.286
22,CGACCACC,0.15
23,ATAAAGCA,-0.0384
24,CCGGACCG,-0.129
25,AGCCTTGC,-0.257
26,AGTATCCG,-0.013

row,Sequence,PBM E-score
1,CCCCACCA,0.119
2,AAGGTCCC,0.152
3,AGGTTAGC,0.23
4,CTGGTTTC,0.124
5,AGAGGGTA,0.29
6,ACGTTAAC,0.0746
7,GTAACAAC,0.234
8,GTACCGCA,0.383
9,CACCAAGA,0.0172
10,ACTCATGA,-0.0211
11,ACATAACT,0.149
12,AACCTTAG,0.324
13,GAAGTGGC,-0.106
14,ACGTTAAG,-0.0481
15,TCCCCTAA,0.0699
16,GTGCCCTA,-0.314
17,CACCCTGC,0.331
18,CCTCTGTC,0.0337
19,GCAGTAAA,0.104
20,CGTGGTCA,0.195
21,CACCTCTA,0.22
22,CCGCCCCG,0.341
23,CGGGTTGA,0.24
24,AGTCCTCC,-0.144
25,CATGAAAC,0.0838
26,ATTAACAC,0.172

row,Sequence,PBM E-score
1,GAGCTGAC,0.122
2,AAAAGGAT,0.0556
3,AAATAACG,0.042
4,ATCCTCAC,0.0272
5,ACAAACTG,-0.16
6,CCTTTAAG,0.237
7,GGTCGCGA,0.32
8,AAGAGATG,-0.16
9,TAACCTAA,0.399
10,ACCTCTAC,0.259
11,GAGACCTC,0.0168
12,ATGAGGTG,0.0386
13,AAACCTAC,0.194
14,ACCCTACA,0.419
15,AAGGTTTC,0.206
16,GGCGATCA,-0.283
17,GGGAAAAC,-0.241
18,AGGGGCTG,-0.0614
19,ACAAAAAC,0.182
20,AGTTATAG,0.148
21,CGTGATGA,-0.0344
22,TGTCACAA,0.0989
23,AGTTGCGA,0.16
24,AATAGGGT,0.374
25,ACCCACAG,0.2
26,CCGGGCGC,-0.315

row,Sequence,PBM E-score
1,ATGGCCAC,0.185
2,TAGGTTGA,0.101
3,AACCGGTC,0.14
4,CCAGGGCA,-0.123
5,AACTTGCT,-0.17
6,TGTCATAA,0.184
7,GATAACCA,0.426
8,ATGGGTAG,0.238
9,CCGATAGC,-0.225
10,ATAGGGTA,0.38
11,GGATCCCC,-0.152
12,ACCCTATG,0.368
13,CTTATATA,0.27
14,GGGGTACC,0.424
15,CCCCATTC,-0.0769
16,GGTGGTCA,0.341
17,TCGTACCA,0.149
18,AACTACCT,0.286
19,ACGTGTAT,-0.152
20,ACCCTTGC,0.381
21,ATACCCGC,0.314
22,ACCCTATA,0.354
23,GGTACCTA,0.398
24,CTGACCCA,-0.11
25,CGGTCACC,0.276
26,CAACCCAA,0.272

row,Sequence,PBM E-score
1,GGCATCCA,-0.107
2,CCGGTTAG,0.159
3,GCGGTTAC,0.452
4,CGAGAGGA,-0.0403
5,ATTTAACG,0.023
6,AACCACAT,0.234
7,ATTACCTA,0.216
8,AGGTGACA,0.0888
9,ATGGTAAG,-0.124
10,GCCACTAC,-0.0479
11,CCCCGCGC,-0.138
12,GCTTTAAC,0.186
13,ACATTCGT,-0.0131
14,TCCCTTCA,-0.0499
15,AGGTTAAG,0.383
16,ATGTAACC,0.395
17,AGAACCTG,0.0538
18,CATGGTTA,0.415
19,CAAGGAGC,-0.24
20,ATGGTAAC,0.392
21,GCAGCACA,-0.0816
22,AACCCACA,0.331
23,CTTAACCC,0.387
24,CGCCACTA,-0.111
25,CGAGGTGA,0.239
26,ACTGCACT,-0.149

row,Sequence,PBM E-score
1,ACTTGCAC,-0.141
2,AAGTGCTA,-0.303
3,CCAAAAAC,0.256
4,ACCCCAAA,0.337
5,CCACCTTA,0.342
6,GCAATAGC,-0.122
7,GCCTTTAA,0.0959
8,GGGAAACC,0.324
9,GTAGGGCA,-0.143
10,CTATAACA,-0.0126
11,AGGGTCCC,0.32
12,CGTTAGCC,-0.0813
13,CTGGCCGA,-0.318
14,CACACCTA,-0.0992
15,GCAGCTGC,-0.246
16,CATGACCG,0.177
17,ACCTATCC,0.152
18,GCTCGAGC,-0.169
19,AACCAGGT,0.201
20,CCCTTTAA,0.286
21,ATGGCCAT,0.332
22,CCACAACG,0.0128

# From the supplement of paper PMC3334620
